# G9a block = qHTS Assay for Inhibitors of Histone Lysine Methyltransferase G9a | G9a H3K9 monomethylation, AlphaScreen, 2 h | AID 504332, 2011 | 8.8% of 350,000 active | Potency, µM (highest dose often 102 µM), for the others: at the highest dose activity, negative = inhibition, usual class: inhibitors; also: potency is read from the fitted curve at half-maximal effect; % is scaled to controls: 0 for no effect and ±100 for the full control effect; nearly all actives have a fitted effect of over 75% in size
# Target sequence (Q96KQ7 913-1193 limits assumed): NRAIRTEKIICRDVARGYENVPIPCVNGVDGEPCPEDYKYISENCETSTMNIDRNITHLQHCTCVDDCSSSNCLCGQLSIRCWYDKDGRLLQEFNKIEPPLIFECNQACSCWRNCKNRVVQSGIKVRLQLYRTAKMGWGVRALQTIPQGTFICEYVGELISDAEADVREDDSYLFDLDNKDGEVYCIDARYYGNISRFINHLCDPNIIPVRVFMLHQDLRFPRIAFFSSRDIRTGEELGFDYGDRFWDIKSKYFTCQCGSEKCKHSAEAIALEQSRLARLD
#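 Quantitative HTS format: methyltransferase activity on a biotin-tagged H3K9 peptide is measured by AlphaScreen, using a rabbit anti-monomethyl-H3K9 antibody with streptavidin donor and anti-IgG acceptor beads. Final levels are 20 nM enzyme, 500 nM peptide, 20 uM SAM; 2 h RT.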
# JMJD2A Tudor inh = qHTS Assay for Inhibitors of JMJD2A-Tudor Domain; Lysine-specific demethylase 4A (Homo sapiens), O75164; AlphaScreen JMJD2A-Tudor / H3K4me3 peptide binding; Potency, µM (titrated, usually from 114 µM), without a hit: top-dose activity change, negative = inhibition, usual class: inhibitors; 4.4% of 390,000 active; also: potency is read from the fitted curve at half-maximal effect; % is scaled to controls: 0 for no effect and ±100 for the full control effect; nearly all actives have a fitted effect of over 50% in size
# PI5P4Ka inh = qHTS for Inhibitors of phosphatidylinositol 5-phosphate 4-kinase (PI5P4K). Phosphatidylinositol 5-phosphate 4-kinase type-2 alpha (Homo sapiens), P48426. 1.2% of 330,000 active. max response, %. PI5P4Kalpha enzyme, ADP-Glo luminescence, 60 min; hits give low values; active = max response of -50% or lower; inconclusive = between -30% and -50%; inactive = -30% or higher; also: value at the top dose of about 77 µM; % is scaled to controls: 0 for no effect and ±100 for the full control effect
#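 Reactions run in 0.038 M HEPES pH 7.4, 0.28 mM EGTA, 0.1% CHAPS and 5% DMSO, with PI5P4Kalpha, substrate, compound and 5 microM ATP final, one hour at room temperature. Readout is ADP-Glo luminescence.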
# PLK1 PBD inh = qHTS for Inhibitors of PLK1-PDB (polo-like kinase 1 - polo-box domain): Primary Screen. Serine/threonine-protein kinase PLK1 (Homo sapiens), P53350. Plk1 PBD binding of FITC phosphopeptide, fluorescence polarization. Potency, µM, for inactives: max response, negative = inhibition, most hits filed as inhibitors. 2.8% of 360,000 active. AID 720504, 2013; also: potency is read from the fitted curve at half-maximal effect; series mostly up to about 57 µM; % is scaled to controls: 0 for no effect and ±100 for the full control effect; nearly all actives have a fitted effect of over 65% in size
# HP1b chromo inh = HTS for Inhibitors of HP1-beta Chromodomain Interactions with Methylated Histone Tails | Chromobox protein homolog 1 (Homo sapiens), P83916 | AlphaScreen HP1-beta / biotin-H3K9me3 peptide binding | Potency, µM (highest dose often 114 µM), for inactives: at the highest dose activity change, negative = inhibition, usual class: inhibitors | 0.56% of 390,000 active; also: potency is read from the fitted curve at half-maximal effect; nearly all actives have a fitted effect of over 70% in size
# Target sequence (P83916 whole entry, looked up): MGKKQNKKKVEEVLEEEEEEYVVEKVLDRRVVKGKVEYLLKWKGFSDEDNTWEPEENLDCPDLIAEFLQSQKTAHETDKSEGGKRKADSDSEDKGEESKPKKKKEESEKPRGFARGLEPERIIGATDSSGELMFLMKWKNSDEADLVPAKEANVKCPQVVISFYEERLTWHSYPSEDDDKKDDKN
#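 Compound inhibition of the preformed complex between 50 nM HP1-beta and 50 nM biotinylated H3K9me3 peptide was read by AlphaScreen. Buffer was PBS pH 7.4 with 0.01% Tween-20. Incubations ran 30 min at room temperature, with 10 ug/mL donor/acceptor beads.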
# BAZ2B block = qHTS Assay for Inhibitors of BAZ2B; Bromodomain adjacent to zinc finger domain protein 2B (Homo sapiens), Q9UIF8; AlphaScreen BAZ2B-H3K14Ac peptide displacement; Potency, µM (top dose mostly 114 µM), for inactives: at the top dose activity change, negative = inhibition, hits mostly inhibitors; 4.4% of 360,000 active; also: potency is read from the fitted curve at half-maximal effect; % is scaled to controls: 0 for no effect and ±100 for the full control effect; nearly all actives have a fitted effect of over 60% in size
#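 AlphaScreen luminescence quantifies BAZ2B engagement of H3K14Ac peptide; the protein and biotinylated peptide are both at 50 nM final, buffer PBS pH 7.4 with 0.01% Tween-20, all steps at room temperature.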
# Active calls of the source: *; ? = inconclusive; . = no result given; [ ] = remark or other dose. Compounds with a hit are over-represented: about 12% of the library has one in this group of screens. Unless noted, calls follow the shape of the dose curve; as a rule, active = well fitted curve in the direction sought with a large enough effect; inconclusive = small, poorly fitted or top-dose-only effect, or another doubt; inactive = no such curve, though single readings can be large; an effect the other way counts as inactive or inconclusive.
SMILES,G9a block,JMJD2A Tudor inh,PI5P4Ka inh,PLK1 PBD inh,HP1b chromo inh,BAZ2B block
COc1cc(C(=O)ON=C2C=C(C)C(=O)C(C)=C2)cc(OC)c1OC,-10%[59 µM],-25%,-2,?,22%,1%
Cc1ccc(NC(=O)CCc2nc3ccccc3c(=O)[nH]2)cc1S(=O)(=O)N1CCOCC1,?,-10%,-1,-1%,17%,-21%
COc1cc(-c2nn3c(COc4ccccc4)nnc3s2)cc(OC)c1OC,5µM*,-20%,-7,27µM*,?,-2%
CC(C)c1ccc(NC(=O)C(NS(=O)(=O)c2ccc3c(c2)CCC(=O)N3)c2ccccc2)cc1 (stereo not drawn),-4%[59 µM],-27%,.,.,6%,-12%
COc1cc(/C=C2\SC(=S)N(CC(=O)O)C2=O)ccc1OS(=O)(=O)c1ccc(C)cc1,5%[0.501 µM],?,-1,21µM*,?,6%
CCN(C(=O)Cn1c(=O)oc2ccccc21)c1cccc(C(F)(F)F)c1,.,-11%,15,-3%,23%,2%
COc1ccc(C(C#N)=C2C=C(Cl)C(=NO)C=C2Cl)cc1,.,.,-30,21µM*,.,.
Cc1ccc(-c2nnn(CC(=O)Nc3nnc(C(C)C)s3)n2)cc1,-3%,56µM*,-6,27µM*,0%,0%
CCN(CC(=O)NCC(=O)Nc1ccc(Br)cc1C)Cc1ccccc1,-38%,-5%,3,5%,23%,4%
CCCN1CCN(S(=O)(=O)c2ccc(-n3cnnn3)cc2)CC1,50µM*,3%,6,-29%,23%,-19%
O=C(Nc1nnc(-c2ccccc2)o1)C1CCCN1S(=O)(=O)c1cccs1 (stereo not drawn),-27%,?,-3,6%,62%,50µM*
Cc1cccc(NC(=O)COC(=O)CN2C(=O)C3CCCCC3C2=O)c1C (stereo not drawn),.,.,-1,1%,.,.
CC(Sc1nc2ccccc2s1)C(=O)Nc1ccc2c(c1)OCO2 (stereo not drawn),1.8µM*,8%,-12,-5%,35%,-10%
COc1ccc(C2/C(=C(/O)c3ccc(C)cc3)C(=O)C(=O)N2c2ccccn2)cc1OC (stereo not drawn),?,-10%,1,-1%,21%,?
CC1Cn2c(C(=O)NCCc3ccc(Cl)cc3)cc3cccc(c32)S1 (stereo not drawn),33%[59 µM],46%,.,.,89%,1%
COc1ccc2[nH]c(=O)c(CN(C(=O)c3cccnc3)c3cccc(C)c3)cc2c1,-27%,-19%[11.4 µM],?,24µM*,4%,-5%
COc1ncc2ncc(=O)n(CCC#N)c2n1,-2%[12.7 µM],.,.,.,.,.
CCn1c2ccccc2c2cc(NC(=O)COC(=O)Cc3cn4ccsc4n3)ccc21,-1%,35µM*,-10,-11%,1%,5%
COc1ccc(S(=O)(=O)Nc2cccc3cccnc23)c([N+](=O)[O-])c1,.,?,.,.,27%,.
CC(=O)c1ccc(NC(=O)c2sc3nc(N4CCOCC4)c4c(c3c2N)CCCC4)cc1,25µM*,5%,-8,-29%,30%,-28%
CN(C)S(=O)(=O)c1cccc(C(=O)Nc2n[nH]c(C(F)(F)F)n2)c1,11%,7.1µM*,-3,-5%,9%[57 µM],-17%
Cc1ccc(NC(=O)c2nc(S(=O)(=O)Cc3ccccc3C)ncc2Cl)cc1C,45µM*,13µM*,2,27µM*,-24%[57 µM],-34%
N=c1c2c(ccn1-c1ccccc1)Oc1ccc3ccccc3c1C2c1ccccc1 (stereo not drawn),.,40µM*,.,.,.,.

# Screening data (PubChem)
